Assay results from PubChem BioAssay (EPA / NIEHS).
Results filed as inconclusive are left out. Calls of active or inactive are those of the source. Rule for the calls, unless noted: active = hit-call score of the fitted dose curve at least 0.9, where 1 is the maximum; inactive = score below 0.9.

Key:
[1] = CCTE_Shafer_MEA_acute_network_burst_percentage: CCTE's Neural Acute Assay for Percentage of Network Bursts, Shafer Lab (AID 2284022);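 note: rat primary cortical neuron networks on multiwell MEA recorded 40 min; curves fitted for loss so actives lower network burst percentage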
Outline: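 Network burst percentage (spikes in network bursts divided by total spikes) recorded at 37 C over 40 min baseline and 40 min after compound, 0.03-40 uM, in rat cortical cultures at DIV 13 or 15. Analysed as percent change from baseline versus DMSO.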

[2] = CCTE_Shafer_MEA_acute_cross_correlation_area: CCTE's Neural Acute Assay for Area of Cross Correlation, Shafer Lab (AID 2284024);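 note: rat primary cortical neuron networks on 48-well MEA at DIV 13 or 15 with 40 min exposure; area under pooled inter-electrode spike cross-correlation near zero lag as percent change from own baseline; curves fitted for loss of cross-correlation area so actives lower synchrony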
Outline: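 Percent change in well-wide cross-correlation area (window around zero lag) between 40 min baseline and 40 min post-compound recordings, 37 C; rat cortical cultures on MEA at DIV 13 or 15, dosed 0.03-40 uM, wells needing >/= 10 active electrodes.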

[3] = CCTE_Shafer_MEA_acute_cross_correlation_HWHM: CCTE's Neural Acute Assay for Cross Correlation at Half Width at Half Maximum, Shafer Lab (AID 2284026);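 note: spontaneous network firing of rat primary cortical neurons on multiwell microelectrode arrays; percent change per well from pre-dose baseline in spike cross-correlogram half width; hits are a decrease in cross-correlogram half width relative to DMSO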
Outline: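 Per-well percent change in cross-correlogram half width at half maximum, derived from 40-min recordings before and after compound (0.03-40 uM) at 37 C. Cultures were rat cortical neurons, DIV 13 or 15, with adaptive spike detection at 8x rms.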

[4] = CCTE_Shafer_MEA_acute_synchrony_index: CCTE's Neural Acute Assay for Synchrony, Shafer Lab (AID 2284027);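 note: network synchrony index of spontaneous spiking in primary rat cortical neurons on MEAs; fitted for loss of signal so actives lower synchrony relative to DMSO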
Outline: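 Spontaneous firing of mature rat cortical networks is captured extracellularly on microelectrode arrays at 37 C, with wells needing ≥10 active electrodes. Each compound (0.03-40 uM) is judged by the change in synchrony index from baseline over 40 min.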

[5] = CCTE_Shafer_MEA_acute_LDH: CCTE's Lactate Dehydrogenase Assay for Cytotoxicity in the Neural Acute Assay, Shafer Lab (AID 2284086; active = hit-call score of the fitted dose curve at least 0.9, where 1 is the maximum;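 note: active means LDH release rises above DMSO vehicle level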)
Outline: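 Released lactate dehydrogenase, read at 490 nm, indicated cytotoxicity after acute 40-min compound treatment of rat cortical neuron networks grown on 48-well MEA plates.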

[6] = CCTE_Mundy_HCI_hN2_NOG_NeuriteCount: CCTE's Neurite Outgrowth Assay in human hN2 cells for Neurite Count, Mundy Lab (AID 2284219; active = hit-call score of the fitted dose curve at least 0.9, where 1 is the maximum)
Outline: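 In this morphology assay, hNP1-derived neurons received test chemical 2 h post-plating and were fixed two days later in warm paraformaldehyde/sucrose containing Hoechst 33342. Neurites, labelled by rabbit anti-βIII-tubulin (1:800) and Alexa Fluor-488 (1:500), were counted automatically.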

[7] = CCTE_Mundy_HCI_hN2_NOG_NeuriteLength: CCTE's Neurite Outgrowth Assay in human hN2 cells for Neurite Length, Mundy Lab (AID 2284220; active = hit-call score of the fitted dose curve at least 0.9, where 1 is the maximum)
Outline: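 Using βIII-tubulin immunofluorescence and Hoechst nuclear counterstain, this component quantifies neurite length in hNP1-derived neurons.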

Measured: outcome

CC1(C)S[C@@H]2[C@H](NC(=O)[C@H](N)c3ccc(O)cc3)C(=O)N2[C@H]1C(=O)O
inactive: all assays above
